The panel holds about 79,000 compounds, 15% with a hit somewhere; the sample as a whole holds those more often. Values without a mark were called inactive. The source made the active and inactive calls. Rule as the data show it: active = growth inhibition above about 70%; inactive = the rest.
How the values were obtained:
[1] = NCI Yeast Anticancer Drug Screen. Data for the rad50 strain (AID 155);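 also: 0% = growth of vehicle-only cultures of the same strain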; details: S. cerevisiae rad50 strain growth inhibition, stronger effect = higher value
Outline: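 Genetically altered yeast (DNA repair pathway); compound treatment; growth inhibition vs vehicle ctrl.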

[2] = NCI Yeast Anticancer Drug Screen. Data for the mec2-1 strain (AID 157); details: S. cerevisiae mec2-1 strain, stronger effect = higher value
Outline: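 Growth inhibition is read against vehicle-treated controls after compound exposure of the mec2-1 yeast strain, which is defective in DNA damage repair or cell cycle control.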

[3] = NCI Yeast Anticancer Drug Screen. Data for the sgs1 mgt1 strain (AID 161);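 also: 0% = growth of cultures given vehicle only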; details: S. cerevisiae sgs1 mgt1 strain, stronger effect = higher value
Outline: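 This yeast growth screen uses a strain with defined DNA-repair lesions; compound-treated growth is compared with vehicle-treated growth.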

[4] = NCI Yeast Anticancer Drug Screen. Data for the cln2 rad14 strain (AID 165);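 also: 0% = growth equal to vehicle treated cultures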; details: S. cerevisiae cln2 rad14 strain, stronger effect = higher value
Outline: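 Growth inhibition, relative to vehicle-treated controls, is the read-out. The test organism is a yeast strain with defined genetic alterations, cln2 rad14.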

[5] = NCI Yeast Anticancer Drug Screen. Data for the bub3 strain (AID 167); details: S. cerevisiae bub3 mutant strain, stronger effect = higher value
Outline: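 Yeast carrying a defined mutation is treated with each compound, and growth is compared with that of vehicle-exposed cells to give inhibition.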

[6] = NCI Yeast Anticancer Drug Screen. Data for the mlh1 rad18 strain (AID 175); details: S. cerevisiae mlh1 rad18 strain growth inhibition, stronger effect = higher value
Outline: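 Cells of a genetically altered yeast strain, deficient in DNA damage repair, were treated with compound. Their growth was then compared with that of vehicle-treated cultures to give inhibition.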

[7] = at 5.0 µM (retest, dose inferred, filed as 0.5)
[8] = at 50.0 µM (retest, dose inferred, filed as 5.0)

Molecule `COC(=O)/C=C/c1cccc[n+]1[O-]` has a growth inhibition [1, 7] of 3%, a growth inhibition [1, 8] of -6% and a growth inhibition ([1]; at 50.0 µM) of 44.6%. It also gave a growth inhibition [2, 7] of 3%, a growth inhibition [2, 8] of -4% and a growth inhibition ([2]; at 50.0 µM) of -2.85%. The growth inhibition [3, 7] was 4%, the growth inhibition [3, 8] was -6% and the growth inhibition ([3]; at 50.0 µM) was 0.55%. For the same molecule, the growth inhibition [4, 7] was 4%, the growth inhibition [4, 8] was -15% and the growth inhibition ([4]; at 50.0 µM) was 54.8%. The growth inhibition [5, 7] was 4%, the growth inhibition [5, 8] was 0% and the growth inhibition ([5]; at 50.0 µM) was -4.4%. For the same molecule, the growth inhibition [6, 7] was -1%, the growth inhibition [6, 8] was -11% and the growth inhibition ([6]; at 50.0 µM) was 17.8%.
With `Cc1[nH]nc(C(=O)N(C)C)c1N=NN(C)C` the growth inhibition [1, 7] was -61%, the growth inhibition [1, 8] was 93% (active) and the growth inhibition ([1]; at 50.0 µM) was 97.8% (active). The growth inhibition [2, 7] was -44%, the growth inhibition [2, 8] was 91% (active) and the growth inhibition ([2]; at 50.0 µM) was 88.8% (active). The growth inhibition [3, 7] was -43%, the growth inhibition [3, 8] was 88% (active) and the growth inhibition ([3]; at 50.0 µM) was 82% (active). The growth inhibition [4, 7] was -50%, the growth inhibition [4, 8] was 78% (active) and the growth inhibition ([4]; at 50.0 µM) was 79.8% (active). The growth inhibition [5, 7] was -65%, the growth inhibition [5, 8] was 83% (active) and the growth inhibition ([5]; at 50.0 µM) was 79.2% (active). The growth inhibition [6, 7] was -105%, the growth inhibition [6, 8] was 90% (active) and the growth inhibition ([6]; at 50.0 µM) was 95.6% (active).
In the case of `N#C/C(=C1/C(=O)c2ccccc2-c2ccccc21)c1ccccc1`, the growth inhibition [1, 7] is reported as 92% (active), the growth inhibition [1, 8] is reported as 97% (active) and the growth inhibition ([1]; at 50.0 µM) is reported as 97.2% (active). For the same molecule, the growth inhibition [2, 7] was 100% (active), the growth inhibition [2, 8] was 99% (active) and the growth inhibition ([2]; at 50.0 µM) was 98.2% (active). For the same molecule, the growth inhibition [3, 7] was 99% (active), the growth inhibition [3, 8] was 99% (active) and the growth inhibition ([3]; at 50.0 µM) was 97.6% (active). The growth inhibition [4, 7] was 61%, the growth inhibition [4, 8] was 97% (active) and the growth inhibition ([4]; at 50.0 µM) was 98.2% (active). For the same molecule, the growth inhibition [5, 7] was 99% (active), the growth inhibition [5, 8] was 98% (active) and the growth inhibition ([5]; at 50.0 µM) was 98% (active). For the same molecule, the growth inhibition [6, 7] was 99% (active), the growth inhibition [6, 8] was 99% (active) and the growth inhibition ([6]; at 50.0 µM) was 98.7% (active).
For `O=NN(CCCl)C(=O)Nc1cc(Cl)ccc1O`, the growth inhibition [1, 7] was -8%, the growth inhibition [1, 8] was 57% and the growth inhibition ([1]; at 50.0 µM) was 86.2% (active). For the same molecule, the growth inhibition [2, 7] was -8%, the growth inhibition [2, 8] was 30% and the growth inhibition ([2]; at 50.0 µM) was 36.1%. The growth inhibition [3, 7] was -5%, the growth inhibition [3, 8] was 46% and the growth inhibition ([3]; at 50.0 µM) was 72.5% (active). It also gave a growth inhibition [4, 7] of -3%, a growth inhibition [4, 8] of 13% and a growth inhibition ([4]; at 50.0 µM) of 8.45%. The growth inhibition [5, 7] was -21%, the growth inhibition [5, 8] was -16% and the growth inhibition ([5]; at 50.0 µM) was 37.1%. The growth inhibition [6, 7] was 5%, the growth inhibition [6, 8] was 81% (active) and the growth inhibition ([6]; at 50.0 µM) was 90.1% (active).
In the case of `Nc1cc(Br)cc2c1[nH]c1ccc(Br)cc12`, the growth inhibition [1, 7] is reported as 46%, the growth inhibition [1, 8] is reported as 98% (active) and the growth inhibition ([1]; at 50.0 µM) is reported as 98.6% (active). The growth inhibition [2, 7] was 16%, the growth inhibition [2, 8] was 98% (active) and the growth inhibition ([2]; at 50.0 µM) was 99% (active). For the same molecule, the growth inhibition [3, 7] was 59%, the growth inhibition [3, 8] was 99% (active) and the growth inhibition ([3]; at 50.0 µM) was 98.1% (active). The growth inhibition [4, 7] was 3%, the growth inhibition [4, 8] was 97% (active) and the growth inhibition ([4]; at 50.0 µM) was 97.8% (active). The growth inhibition [5, 7] was 18%, the growth inhibition [5, 8] was 98% (active) and the growth inhibition ([5]; at 50.0 µM) was 98.5% (active). The growth inhibition [6, 7] was 58%, the growth inhibition [6, 8] was 98% (active) and the growth inhibition ([6]; at 50.0 µM) was 98.9% (active).
In the case of `CCCN(CCC)C(=O)CCC(C)=O`, the growth inhibition [1, 7] is reported as 0%, the growth inhibition [1, 8] is reported as -3% and the growth inhibition ([1]; at 50.0 µM) is reported as -13.8%. For the same molecule, the growth inhibition [2, 7] was 1%, the growth inhibition [2, 8] was 2% and the growth inhibition ([2]; at 50.0 µM) was -7.5%. The growth inhibition [3, 7] was 1%, the growth inhibition [3, 8] was -1% and the growth inhibition ([3]; at 50.0 µM) was -23.8%. The growth inhibition [4, 7] was -7%, the growth inhibition [4, 8] was 3% and the growth inhibition ([4]; at 50.0 µM) was 41.5%. The growth inhibition [5, 7] was -1%, the growth inhibition [5, 8] was -3% and the growth inhibition ([5]; at 50.0 µM) was -18.4%. The growth inhibition [6, 7] was 1%, the growth inhibition [6, 8] was -3% and the growth inhibition ([6]; at 50.0 µM) was 17.1%.
In the case of `COC(=O)c1ccc(SCCC(=O)CCl)cc1`, the growth inhibition [1, 7] is reported as 23%, the growth inhibition [1, 8] is reported as 99% (active) and the growth inhibition ([1]; at 50.0 µM) is reported as 99.3% (active). For the same molecule, the growth inhibition [2, 7] was 25%, the growth inhibition [2, 8] was 99% (active) and the growth inhibition ([2]; at 50.0 µM) was 99.2% (active). The growth inhibition [3, 7] was 24%, the growth inhibition [3, 8] was 99% (active) and the growth inhibition ([3]; at 50.0 µM) was 99% (active). For the same molecule, the growth inhibition [4, 7] was 14%, the growth inhibition [4, 8] was 99% (active) and the growth inhibition ([4]; at 50.0 µM) was 98.7% (active). The growth inhibition [5, 7] was 38%, the growth inhibition [5, 8] was 99% (active) and the growth inhibition ([5]; at 50.0 µM) was 99.4% (active). The growth inhibition [6, 7] was 27%, the growth inhibition [6, 8] was 99% (active) and the growth inhibition ([6]; at 50.0 µM) was 99% (active).
For `CN(C)CCCNc1c(C#N)[n+]([O-])c2cc(Cl)ccc2[n+]1[O-]`, the growth inhibition [1, 7] was 59%, the growth inhibition [1, 8] was 93% (active) and the growth inhibition ([1]; at 50.0 µM) was 66.7%. For the same molecule, the growth inhibition [2, 7] was 72% (active), the growth inhibition [2, 8] was 93% (active) and the growth inhibition ([2]; at 50.0 µM) was 43.5%. For the same molecule, the growth inhibition [3, 7] was 60%, the growth inhibition [3, 8] was 90% (active) and the growth inhibition ([3]; at 50.0 µM) was 61.9%. For the same molecule, the growth inhibition [4, 7] was 70% (active), the growth inhibition [4, 8] was 90% (active) and the growth inhibition ([4]; at 50.0 µM) was 45.6%. For the same molecule, the growth inhibition [5, 7] was 88% (active), the growth inhibition [5, 8] was 94% (active) and the growth inhibition ([5]; at 50.0 µM) was 60%. The growth inhibition [6, 7] was 80% (active), the growth inhibition [6, 8] was 93% (active) and the growth inhibition ([6]; at 50.0 µM) was 68.8%.
With `Oc1cccc2cc(Br)cnc12` the growth inhibition [1, 7] was 24%, the growth inhibition [1, 8] was 99% (active) and the growth inhibition ([1]; at 50.0 µM) was 84% (active). The growth inhibition [2, 7] was -17%, the growth inhibition [2, 8] was 99% (active) and the growth inhibition ([2]; at 50.0 µM) was 91.6% (active). The growth inhibition [3, 7] was -10%, the growth inhibition [3, 8] was 99% (active) and the growth inhibition ([3]; at 50.0 µM) was 81.5% (active). The growth inhibition [4, 7] was 2%, the growth inhibition [4, 8] was 99% (active) and the growth inhibition ([4]; at 50.0 µM) was 88.8% (active). For the same molecule, the growth inhibition [5, 7] was -25%, the growth inhibition [5, 8] was 99% (active) and the growth inhibition ([5]; at 50.0 µM) was 88.2% (active). The growth inhibition [6, 7] was 21%, the growth inhibition [6, 8] was 99% (active) and the growth inhibition ([6]; at 50.0 µM) was 74.7% (active).
With `COc1ccc2c(C)cc(N/N=C(\C)c3ccccn3)nc2c1` the growth inhibition [1, 7] was 2%, the growth inhibition [1, 8] was 57% and the growth inhibition ([1]; at 50.0 µM) was 99.5% (active). The growth inhibition [2, 7] was -3%, the growth inhibition [2, 8] was 51% and the growth inhibition ([2]; at 50.0 µM) was 99.7% (active). For the same molecule, the growth inhibition [3, 7] was 7%, the growth inhibition [3, 8] was 42% and the growth inhibition ([3]; at 50.0 µM) was 99.6% (active). For the same molecule, the growth inhibition [4, 7] was -6%, the growth inhibition [4, 8] was 28% and the growth inhibition ([4]; at 50.0 µM) was 99.5% (active). The growth inhibition [5, 7] was 0%, the growth inhibition [5, 8] was 67% and the growth inhibition ([5]; at 50.0 µM) was 99.7% (active). The growth inhibition [6, 7] was -2%, the growth inhibition [6, 8] was 57% and the growth inhibition ([6]; at 50.0 µM) was 99.5% (active).
